Measurements as given in PubChem BioAssay (EPA / NIEHS).
Records with an inconclusive call do not appear. Active and inactive are the calls of the source. Rule for the calls: active = hit-call score of the fitted dose curve at least 0.9, where 1 is the maximum; inconclusive = response in the unintended direction; inactive = score below 0.9.

How the values were obtained:
[1] = TOX21_p53_BLA_p2_viability: Viability Assessment in the Tox21 HCT-116 p53 Agonism Beta-lactamase Assay, Phase 2 (AID 2283591);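 note: compound exposure lasted 16 h at 37 °C; actives lower the ATP signal meaning cytotoxicity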
Method in brief: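 HCT-116 p53-bla cells (4000/well) rested 5 h at 37C, then received compounds in DMSO (217-fold dilution) for 16 h at 37C, 5% CO2. After the CCF4 read, CellTiter-Glo was added; ATP luminescence was read after 30 min at room temperature.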

[2] = biological target: Cellular tumor antigen p53 (Homo sapiens) (UniProt P04637); test: TOX21_p53_BLA_p2_ratio: Tox21 HCT-116 p53 Agonism Beta-lactamase Assay, Ratio, Phase 2 (AID 2283592)
Chain of Cellular tumor antigen p53 (Homo sapiens) (P04637 whole entry, looked up): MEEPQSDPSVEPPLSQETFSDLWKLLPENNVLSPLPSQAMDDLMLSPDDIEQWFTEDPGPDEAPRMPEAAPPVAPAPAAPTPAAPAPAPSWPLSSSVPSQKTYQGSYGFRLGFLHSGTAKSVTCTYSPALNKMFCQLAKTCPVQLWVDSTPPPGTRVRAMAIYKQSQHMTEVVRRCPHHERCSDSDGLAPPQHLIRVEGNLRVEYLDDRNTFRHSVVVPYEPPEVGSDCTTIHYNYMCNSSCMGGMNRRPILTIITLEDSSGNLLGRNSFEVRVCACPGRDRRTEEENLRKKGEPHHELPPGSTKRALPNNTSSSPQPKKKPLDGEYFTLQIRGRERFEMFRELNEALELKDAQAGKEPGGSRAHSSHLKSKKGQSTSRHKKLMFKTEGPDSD
Method in brief: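 HCT-116 cells with p53-responsive beta-lactamase reporter, 4000 cells/well, preincubated 5 h, then compound in DMSO (217-fold dilution) for 16 h at 37C. CCF4-AM substrate 2 h at room temperature; 460/530 nm emission ratio fitted upward versus DMSO.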

[3] = TOX21_p53_BLA_p3_viability: Viability Assessment in the Tox21 HCT-116 p53 Agonism Beta-lactamase Assay, Phase 3 (AID 2283593);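 note: cells exposed to compound for 16 h before reading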
Method in brief: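 HCT-116 cells (4000/well) rested 5 h at 37C, then got DMSO compounds by pin tool (217-fold dilution) for 16 h at 37C, 5% CO2. After the bla read, CellTiter-Glo was added and luminescence read at 30 min, room temperature.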

[4] = biological target: Cellular tumor antigen p53 (Homo sapiens) (UniProt P04637); test: TOX21_p53_BLA_p3_ratio: Tox21 HCT-116 p53 Agonism Beta-lactamase Assay, Ratio, Phase 3 (AID 2283596)
Method in brief: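 HCT116 p53-bla cells (4000/well) given compound in DMSO (217-fold dilution) after 5 h, incubated 16 h at 37C. CCF4-AM substrate 2 h at room temperature; 460/530 nm emission ratio, gain fitted against DMSO.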

[5] = TOX21_p53_BLA_p4_viability: Viability Assessment in the Tox21 HCT-116 p53 Agonism Beta-lactamase Assay, Phase 4 (AID 2283597);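 note: hits lower the luminescence signal meaning cytotoxicity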
Method in brief: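 HCT-116 p53-bla cells, 4000/well, dosed after 5 h attachment and incubated 16 h at 37 °C, 5% CO2. Viability from CellTiter-Glo ATP luminescence after 30 min at room temperature, taken after the beta-lactamase read; loss of signal indicates cytotoxicity.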

[6] = biological target: Cellular tumor antigen p53 (Homo sapiens) (UniProt P04637); test: TOX21_p53_BLA_p5_ratio: Tox21 HCT-116 p53 Agonism Beta-lactamase Assay, Ratio, Phase 5 (AID 2283599)
Method in brief: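 HCT-116 cells carrying a p53-inducible beta-lactamase reporter were seeded at 4000 cells/well and dosed after 5 h with compound in DMSO (217-fold dilution). After 16 h at 37C, CCF4-AM substrate was added for 2 h, and the 460/530 nm emission ratio was scored as gain-of-signal versus DMSO.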

[7] = biological target: Cellular tumor antigen p53 (Homo sapiens) (UniProt P04637); test: TOX21_p53_BLA_p4_ratio: Tox21 HCT-116 p53 Agonism Beta-lactamase Assay, Ratio, Phase 4 (AID 2283601)
Method in brief: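 HCT116 cells carrying an inducible beta-lactamase reporter were plated at 4000 cells/well, rested 5 h, then exposed to compounds in DMSO (217-fold dilution) for 16 h at 37C. CCF4-AM substrate was loaded 2 h at room temperature; 460/530 nm emission ratio scored gain-of-signal versus DMSO.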

Measured: outcome

O=P(O)(O)C(O)(Cc1cccnc1)P(=O)(O)O
inactive: all assays above
